The nature of assay [1]: Nuclear factor erythroid 2-related factor 2/antioxidant responsive element (Nrf2/ARE) small molecule agonists: qHTS cell viability counter screen in human keratinocytes (AID 1919968; active means well fitted curve in the direction sought with a large enough effect in the repeat runs; an effect the other way counts as inactive or inconclusive; further: nearly all actives have a fitted effect of over 55% in size; further: potency means the concentration at half of the fitted maximal effect). In outline: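 Stably transfected HaCaT (KeratinoSens), 1,500/well. Test agents in DMSO were applied for 23 h, 37 C/5% CO2. CellTiter-Fluor was incubated 1 h before the fluorescence read.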
A general note: In qHTS, concentration-response curves come from the screen itself.

The target of assay [2] is Gonadotropin-releasing hormone receptor (Homo sapiens) (UniProt P30968). The assay can be described thus: Human gonadotropin-releasing hormone receptor (GnRHR) small molecule agonists, calcium flux assay in GnRHR-HEK293 cells (AID 1920063). Further: nearly all actives have a fitted effect of over 35% in size. In outline: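 Stable human GnRHR HEK293 line. 18 h plating, then calcium dye for 1 h at 37 C. Agonist-mode compound addition from DMSO stocks; fluorescence monitored 3 min.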
Chain of Gonadotropin-releasing hormone receptor (Homo sapiens) (P30968 whole entry, looked up): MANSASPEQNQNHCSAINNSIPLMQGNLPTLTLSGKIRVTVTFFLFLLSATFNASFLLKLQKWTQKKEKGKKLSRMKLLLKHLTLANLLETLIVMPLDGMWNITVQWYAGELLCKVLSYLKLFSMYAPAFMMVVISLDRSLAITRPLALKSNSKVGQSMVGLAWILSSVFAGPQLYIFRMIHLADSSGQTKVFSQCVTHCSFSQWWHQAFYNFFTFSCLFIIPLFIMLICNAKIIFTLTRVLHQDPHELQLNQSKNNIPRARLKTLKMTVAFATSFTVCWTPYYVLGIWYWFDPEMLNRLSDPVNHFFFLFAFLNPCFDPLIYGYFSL
(Calcium assays in cells follow changes in intracellular calcium, usually with a dye or a luminescent sensor.)

The target in assay [3] is KiSS-1 receptor (Homo sapiens) (UniProt Q969F8). Put plainly: Human kisspeptin (KISS1R) small molecule agonists, calcium flux assay in KISS1R-HEK293 cells (AID 1920064; active means well fitted curve in the direction sought with a large enough effect in the repeat runs; an effect the other way counts as inactive or inconclusive). In outline:
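After overnight (18 h) culture at 37 C/5% CO2, human KISS1R-HEK293 cells received calcium dye for 1 h, then test compound; emission at 540 nm (excitation 480 nm) was tracked for 3 min.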

Assay [4] is described as follows: G protein-coupled receptor (GPCR) small molecule agonists, calcium flux assay: HEK293 wild type cell line counter screen (AID 1920065). In outline: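 Following 18 h incubation at 37 C/5% CO2, plates got calcium dye for 1 h; compounds, ATP or DMSO were then pinned in and fluorescence followed kinetically (480/540 nm).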
Assay [5] is described as follows: p53 small molecule agonists, cell-based qHTS assay with human liver microsomes (AID 1963577).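 Further: p53 response element beta-lactamase reporter cells with liver microsomes plus NADPH.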 In outline:
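Steps: plate p53RE-bla cells, incubate 5 h at 37 C; add compound in DMSO; add microsomes (0.5 mg/mL final) and NADPH (0.5 mg/mL final); incubate 16 h at 37 C; add LiveBLAzer, 2 h RT; read fluorescence.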

Assay [6] can be described thus: p53 small molecule agonists, cell-based qHTS assay with rat liver microsomes (AID 1963578). In outline: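 Metabolic activation is supplied by rat liver microsomes with NADPH (each 0.5 mg/mL final). p53RE-bla cells incubate with compound 16 h at 37 C; reporter activity is measured by LiveBLAzer fluorescence.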
The nature of assay [7]: p53 small molecule agonists, cell-based qHTS assay with human liver microsomes: qHTS cell viability counter screen (AID 1963579). Further: nearly all actives have a fitted effect of over 45% in size. In outline: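 After the 460/530 nm beta-lactamase read, CellTiter-Glo was added to the same wells and luminescence measured after 30 min at room temperature, giving viability of p53RE-bla cells treated 16 h with compounds plus microsomes and NADPH.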

The nature of assay [8]: p53 small molecule agonists, cell-based qHTS assay with rat liver microsomes: qHTS cell viability counter screen (AID 1963580). Further: nearly all actives have a fitted effect of over 45% in size. Further: potency means the concentration at half of the fitted maximal effect. In outline:
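Cytotoxicity counter screen: intracellular ATP read by CellTiter-Glo luminescence in the p53 reporter wells. HCT-116 p53RE-bla cells were treated for 16 h at 37 C alongside rat liver microsomes and NADPH, each 0.5 mg/mL final.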

A short description of assay [9]: p53 small molecule agonists, cell-based qHTS assay (AID 1963582; active means well fitted activation curve with a large enough effect in the signal ratio in the repeat runs, not every such curve was filed as active; the % refers to the signal ratio). In outline:
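Measured: fluorescence from cleaved LiveBLAzer substrate. System: p53RE-bla cells, 16 h compound treatment at 37 C, 2 h substrate step at room temperature.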

The target of assay [10] is 5-hydroxytryptamine receptor 2A (Homo sapiens) (UniProt P28223). The assay can be described thus: 5-hydroxytryptamine receptor 2A (HTR2A) small molecule antagonists, cell-based qHTS assay (AID 1963586). Further: nearly all actives have a fitted effect of over 45% in size. Further: potency means the concentration at half of the fitted maximal effect. In outline:
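CHO cells stably expressing human HTR2A were plated for 18 h at 37 C, then loaded with calcium dye for 1 h. Compounds were preincubated 5 min at room temperature before DOI (4 nM solution) was added. Kinetic fluorescence was read for 3 min.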

For assay [11] the target is unchanged. The assay can be described thus: 5-hydroxytryptamine receptor 2A (HTR2A) small molecule agonists, cell-based qHTS assay (AID 1963587). Further: nearly all actives have a fitted effect of over 30% in size. Further: potency means the concentration at half of the fitted maximal effect. In outline: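 Kinetic calcium-flux fluorescence (2 min, 1 sec intervals) after compound addition in agonist mode. HTR2A-CHO cells were cultured 18 h, then dye-loaded 1 h at 37 C.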
The target of assay [12] is Muscarinic acetylcholine receptor M1 (Homo sapiens) (UniProt P11229). The assay can be described thus: Cholinergic receptor muscarinic 1 (CHRM1) small molecule agonists, cell-based qHTS assay (AID 1963589). Further: nearly all actives have a fitted effect of over 35% in size. In outline:
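Kinetic fluorescence (1 s intervals) of calcium-sensitive dye in human M1 CHO cells after compound addition; cells pre-incubated 18 h at 37 C/5% CO2 and dye-loaded 1 h.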

A short description of assay [13]: cAMP Responsive Elements (CRE) small molecule agonists, cell-based qHTS assay (AID 1963590). In outline: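 Test agents in DMSO were incubated 3 h at 37 C/5% CO2 with CRE-bla HEK 293T cells seeded 18 h earlier; LiveBLAzer B/G FRET substrate was added and read after 2 h at room temperature.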
Assay [14] is described as follows: cAMP Responsive Elements (CRE) small molecule antagonists, cell-based qHTS assay (AID 1963591; active means well fitted inhibition curve with a large enough effect in the signal ratio in the repeat runs, not every such curve was filed as active; the % refers to the signal ratio). In outline:
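Reporter line CRE-bla HEK 293T in dialyzed-FBS DMEM; cells preincubated 18 h, treated 3 h with compound plus NKH477 (0.25 uM final); LiveBLAzer FRET, 2 h RT.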

Assay [15] has as its target Beta-2 adrenergic receptor (Homo sapiens) (UniProt P07550). The assay can be described thus: Adrenergic beta2 receptor (ADRB2) small molecule antagonists, cell-based qHTS assay (AID 1963592). Further: series mostly up to about 92 µM; nearly all actives have a fitted effect of over 50% in size. In outline:
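Assay format: CHO-ADRB2 cells, 18-20hr seeding at 37C/5% CO2, then compound plus 1nM isoproterenol agonist mix for 0.5hr RT. Homogeneous time-resolved fluorescence cAMP detection after 1hr, expressed as 665/615 nm ratio.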

Assay [16] shares this target. Put plainly: Adrenergic beta2 receptor (ADRB2) small molecule agonists, cell-based qHTS assay (AID 1963593).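 Further: CHO cells stably overexpressing human ADRB2.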 In outline:
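CHO cells stably over-expressing ADRB2 were plated overnight at 37C, then dosed with compounds plus a stimulation mix containing 100uM IBMX and 25uM Ro-20-1724 for 0.5hr at room temperature. cAMP was measured by HTRF competition, 1hr.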

Assay [17] concerns the target D(2) dopamine receptor (Homo sapiens) (UniProt P14416). Put plainly: Dopamine D2 receptor (DRD2) small molecule agonists, cell-based qHTS assay (AID 1963594). Further: nearly all actives have a fitted effect of over 35% in size. In outline: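 cAMP accumulation in DRD2-HEK293 cells measured by HTRF after 1 h detection; compounds added 10 min before NKH477 (200nM […]) forskolin-analogue stimulation, 30 min at room temperature, with Ro20-1724 present at 0.1 mM final.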

The target is the same in assay [18]. Put plainly: Dopamine D2 receptor (DRD2) small molecule antagonists, cell-based qHTS assay (AID 1963595; active means well fitted inhibition curve with a large enough effect in the signal ratio in the repeat runs, with a control signal flat; the % refers to the signal ratio). In outline:
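Cells were plated and grown for 24 h at 37 °C. Ro20-1724 (0.1 mM final) went in first, then compound for 10 min. NKH477 (200 nM) with quinpirole (12 nM) followed for 30 min at RT, then HTRF detection reagents for 1 h.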

A short description of assay [19]: p53 small molecule agonists, cell-based qHTS assay: qHTS cell viability counter screen (AID 1963581). Further: nearly all actives have a fitted effect of over 45% in size. In outline: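 qHTS counter screen: 16 h compound exposure at 37 C of p53RE-bla HCT-116 cells (4,000 per well, seeded 5 h prior), cell viability by ATP luminescence.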
The target of assay [20] is Muscarinic acetylcholine receptor M1 (Homo sapiens) (UniProt P11229). Put plainly: Cholinergic receptor muscarinic 1 (CHRM1) small molecule antagonists, cell-based qHTS assay (AID 1963588). Further: nearly all actives have a fitted effect of over 40% in size. In outline: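 Compounds were tested at 15 concentrations in three independent runs. Dye-loaded CHRM1-CHO cells were exposed 5 min at room temperature before stimulation by acetylcholine added at 50nM. Intracellular calcium was read kinetically on FDSS for 3 min.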
Chain of Muscarinic acetylcholine receptor M1 (Homo sapiens) (P11229 whole entry, looked up): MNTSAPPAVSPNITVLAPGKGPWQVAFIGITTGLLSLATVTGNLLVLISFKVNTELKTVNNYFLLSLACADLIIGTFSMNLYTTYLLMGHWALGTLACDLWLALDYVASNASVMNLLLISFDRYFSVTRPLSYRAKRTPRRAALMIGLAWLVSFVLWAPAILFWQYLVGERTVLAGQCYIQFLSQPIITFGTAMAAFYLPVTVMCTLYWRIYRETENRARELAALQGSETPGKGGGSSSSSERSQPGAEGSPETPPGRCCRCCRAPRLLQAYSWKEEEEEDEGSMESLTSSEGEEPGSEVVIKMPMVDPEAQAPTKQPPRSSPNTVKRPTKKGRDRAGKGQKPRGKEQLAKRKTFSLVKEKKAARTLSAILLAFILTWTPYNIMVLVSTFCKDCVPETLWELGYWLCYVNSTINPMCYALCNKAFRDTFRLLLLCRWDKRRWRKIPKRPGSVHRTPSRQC

Unmarked numbers belong to inactive results. Inconclusive results are not listed. Activity calls are given as the source filed them. Unless noted, the call rests on the fitted dose curve.
On the % scale 0 is the no-effect control and ±100 the full control effect.

Chain of KiSS-1 receptor (Homo sapiens) (Q969F8 whole entry, looked up): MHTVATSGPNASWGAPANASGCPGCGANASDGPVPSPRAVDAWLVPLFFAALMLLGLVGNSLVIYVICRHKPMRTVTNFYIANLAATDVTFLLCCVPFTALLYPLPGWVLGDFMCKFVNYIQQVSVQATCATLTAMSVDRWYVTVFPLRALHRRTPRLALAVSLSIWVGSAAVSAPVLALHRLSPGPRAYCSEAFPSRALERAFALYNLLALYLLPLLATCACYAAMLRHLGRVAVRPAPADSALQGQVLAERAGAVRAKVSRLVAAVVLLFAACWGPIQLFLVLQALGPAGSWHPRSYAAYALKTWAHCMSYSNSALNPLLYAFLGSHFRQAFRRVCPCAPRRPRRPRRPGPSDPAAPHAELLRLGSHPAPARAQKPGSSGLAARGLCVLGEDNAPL
Chain of 5-hydroxytryptamine receptor 2A (Homo sapiens) (P28223 whole entry, looked up): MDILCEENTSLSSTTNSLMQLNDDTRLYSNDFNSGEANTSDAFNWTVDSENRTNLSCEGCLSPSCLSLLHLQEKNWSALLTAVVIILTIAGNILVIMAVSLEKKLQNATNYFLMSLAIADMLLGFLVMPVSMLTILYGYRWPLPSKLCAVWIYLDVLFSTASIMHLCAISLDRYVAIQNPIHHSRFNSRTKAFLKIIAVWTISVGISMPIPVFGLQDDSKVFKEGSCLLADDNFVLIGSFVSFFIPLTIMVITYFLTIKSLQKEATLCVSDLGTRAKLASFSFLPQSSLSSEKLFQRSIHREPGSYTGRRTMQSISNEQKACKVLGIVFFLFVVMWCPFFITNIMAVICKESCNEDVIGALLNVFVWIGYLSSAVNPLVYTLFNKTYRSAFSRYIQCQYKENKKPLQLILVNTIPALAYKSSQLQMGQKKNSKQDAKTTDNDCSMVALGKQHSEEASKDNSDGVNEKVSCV
Chain of Beta-2 adrenergic receptor (Homo sapiens) (P07550 whole entry, looked up): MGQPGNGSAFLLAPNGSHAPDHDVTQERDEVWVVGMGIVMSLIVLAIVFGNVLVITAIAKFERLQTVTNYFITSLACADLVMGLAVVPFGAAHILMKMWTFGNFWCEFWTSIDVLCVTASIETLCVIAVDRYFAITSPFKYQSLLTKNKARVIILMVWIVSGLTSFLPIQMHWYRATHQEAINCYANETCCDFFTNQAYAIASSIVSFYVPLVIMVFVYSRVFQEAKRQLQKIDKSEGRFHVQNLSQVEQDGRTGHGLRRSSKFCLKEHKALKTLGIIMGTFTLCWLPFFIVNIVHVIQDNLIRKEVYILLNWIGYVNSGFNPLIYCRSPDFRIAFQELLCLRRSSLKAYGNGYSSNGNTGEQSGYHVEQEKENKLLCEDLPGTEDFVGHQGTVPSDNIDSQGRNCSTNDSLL
Chain of D(2) dopamine receptor (Homo sapiens) (P14416 whole entry, looked up): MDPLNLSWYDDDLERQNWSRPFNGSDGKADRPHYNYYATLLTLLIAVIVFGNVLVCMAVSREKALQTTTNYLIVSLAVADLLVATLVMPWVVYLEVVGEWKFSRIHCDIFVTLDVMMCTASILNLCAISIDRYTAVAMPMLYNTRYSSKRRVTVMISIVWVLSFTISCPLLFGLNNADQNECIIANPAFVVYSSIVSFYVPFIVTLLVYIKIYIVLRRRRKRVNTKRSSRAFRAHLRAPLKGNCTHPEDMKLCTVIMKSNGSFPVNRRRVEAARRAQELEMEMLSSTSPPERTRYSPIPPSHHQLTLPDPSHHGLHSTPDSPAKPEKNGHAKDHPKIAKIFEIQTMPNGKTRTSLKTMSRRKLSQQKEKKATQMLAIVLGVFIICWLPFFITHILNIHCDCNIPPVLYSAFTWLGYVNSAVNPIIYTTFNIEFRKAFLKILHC

On to `CN1CCCN=C1/C=C/c1cccs1`, for which the Potency result in [1], in assay [2], in assay [3], in [4], in assay [5] and in assay [6] was “inactive” throughout. Further, the Potency result in [7], in assay [8], in assay [9], in [10], in assay [11] and in [12] was “inactive” each time. In addition, the Potency entry in assay [13], in assay [14], in [15], in assay [16], in assay [17] and in assay [18] was “inactive” in each case.

With `O=C1NC(=O)[C@@H]2CC=CC[C@H]12`, the Potency entry in assay [1], in [2], in assay [3], in assay [4], in assay [5] and in [6] was “inactive” each time. Further, the Potency entry in assay [7], in assay [8], in assay [19], in assay [10], in [11] and in assay [12] was “inactive” in each case. In addition, the Potency result in assay [15], in assay [16], in assay [17] and in assay [18] was “inactive” each time.

Regarding `CC1=CC(=C(c2ccc(N)cc2)c2ccc(N)cc2)C=CC1=N`, the activity change, negative = cytotoxicity in assay [1] was -10.2% [at 8.39 µM]; in assay [7] it was -13.2% [at 5.99 µM]; in [19] it was -0.979% [at 5.99 µM]. For the same compound, the activity change in assay [2] was -1.28% [at 5.22 µM, active compounds read high]. The activation was 0.102% [at 6.97 µM] in assay [3]; -0.23% [at 5.23 µM] in assay [4]; -13.4% [at 5.99 µM] in [5]; -2.26% [at 5.99 µM] in assay [6]; -2.87% [at 5.99 µM] in assay [9]; 2.32% [at 7.02 µM] in assay [11]. In addition, the activation in assay [12] was -0.812% [at 6.97 µM]; in [13], -0.0749% [at 8.39 µM]; in assay [16], -33.8% [at 8.39 µM]; in [17], -0.554% [at 8.39 µM]. The results for the activity, negative = inhibition in assay [10] and in [20] were 14.5% [at 5.62 µM] and -8.08% [at 5.58 µM], respectively. Besides, the activity change, negative = inhibition in assay [14] was -12.2% [at 8.39 µM]; in assay [15], -4.98% [at 8.39 µM]; in assay [18], 0.406% [at 8.38 µM].

Regarding `Oc1ccc2ccccc2c1`, the Potency entry in assay [1], in assay [2], in assay [3], in assay [4], in assay [5] and in assay [6] was “inactive” in each case. Besides, the Potency entry in assay [7], in assay [8], in assay [9], in assay [10], in assay [11] and in assay [20] was “inactive” throughout. Further, the Potency result in assay [12], in assay [13], in assay [14], in [15], in [17] and in [18] was “inactive” throughout.

On to `On1ccccc1=S`, for which the Potency is 270 nM (active) in [1], 718 nM (active) in assay [8] and 21700 nM (active) in assay [11]. The Potency result in assay [2], in assay [3], in assay [4], in [5], in assay [6] and in assay [7] was “inactive” each time. In addition, the Potency entry in assay [10], in assay [20], in assay [12], in assay [13], in [15] and in assay [17] was “inactive” throughout. In addition, the Potency entry in [18] was “inactive”.

In the case of `Nc1ccccn1`, the Potency result in assay [1], in [2], in [3], in assay [4], in assay [5] and in assay [6] was “inactive” throughout. The Potency result in assay [7], in assay [8], in assay [9], in assay [11], in [13] and in assay [15] was “inactive” each time. Also, the Potency result in assay [17] and in assay [18] was “inactive” each time. For the same compound, in assay [10], the Potency was 31.8 nM (active).

Consider `[O-][N+](=Nc1ccccc1)c1ccccc1`, for which the Potency result in assay [1], in [2], in assay [3], in assay [4], in assay [5] and in assay [6] was “inactive” each time. Besides, the Potency result in [7], in assay [8], in assay [19], in [11], in assay [20] and in assay [12] was “inactive” in each case. For the same compound, the Potency entry in [14], in [15], in assay [16] and in assay [18] was “inactive” each time.

For the compound `C[C@@H]1C[C@H]2O[C@@]3(O[C@@H]2C(C)(C)O)[C@H](O)[C@@]2(C)[C@@H]4CC[C@H]5C(C)(C)[C@@H](O[C@@H]6OC[C@@H](O)[C@H](O)[C@H]6O)CC[C@@]56C[C@@]46CC[C@]2(C)[C@@H]13`, the Potency result in [1], in assay [2], in [3], in [4], in assay [5] and in assay [6] was “inactive” throughout. In addition, the Potency entry in assay [7], in assay [8], in [19], in assay [20], in assay [12] and in assay [15] was “inactive” in each case. In addition, the Potency entry in [17] and in assay [18] was “inactive” in each case.
